Among the data in PubChem BioAssay (Tox21) are Potency values, retold here.

Each structure is given as a SMILES string. Activity calls are given as the source filed them. Where a call stands in place of a potency, no number is given. Calls come from the whole dose curve; as a rule, active = well fitted curve in the direction sought with a large enough effect in the repeat runs; inconclusive = weak or mixed curves; inactive = flat fitted curve, though single readings scatter.

The experiment in a line: qHTS assay to test for compound auto fluorescence at 460 nm (blue) in HEK293 cell free culture (AID 720681). The following applies: cell-free medium, autofluorescence 405/460 nm (blue); series mostly up to 46 µM. Summed up:
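Blue fluorescence (Ex 405/Em 460 nm, triamterene-equivalent) was read immediately after pin transfer of compound or DMSO into medium (DMEM, 10% FBS) without cells.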
A general note: In qHTS, concentration-response curves come from the screen itself.
For `CCN(CC)CCOc1ccc(-c2nc3cc(Cl)ccc3s2)cc1`, the Potency result is “inactive”.
On to `O=C(O)CCC/C=C\C[C@@H]1[C@@H](/C=C/[C@@H](O)COc2cccc(C(F)(F)F)c2)[C@H](O)C[C@@H]1O`, for which the Potency entry is “inactive”.
For `OCC(O)COc1ccc(Cl)cc1` (configuration not stated), the Potency result was “inactive”.
With `CC(Oc1ccccc1)C(=O)N[C@@H]1C(=O)N2[C@@H]1SC(C)(C)[C@@H]2C(=O)O` (some centres not stated), the Potency entry is “inactive”.
The entry for `C=CCNC1=C2C[C@@H](C)C[C@H](OC)[C@H](O)[C@@H](C)/C=C(\C)[C@H](OC(N)=O)[C@@H](OC)/C=C\C=C(/C)C(=O)NC(=CC1=O)C2=O` is “inactive”.
As to `COCC(=O)Nc1cc(Sc2ccccc2)ccc1N=C(NC(=O)OC)NC(=O)OC`, the Potency entry was “inactive”.
On to `CCCCCCCCCCCCCCCC(=O)OC[C@@H](O)[C@H]1OC[C@H](O)[C@H]1O`, for which the Potency result is “inactive”.
With `CCN(CC)Cc1cc(Nc2ccnc3cc(Cl)ccc23)ccc1O`, the Potency result is “inactive”.
Take `C=CC[C@@H]1/C=C(\C)C[C@H](C)C[C@H](OC)[C@H]2O[C@@](O)(C(=O)C(=O)N3CCCC[C@H]3C(=O)O[C@H](/C(C)=C/[C@@H]3CC[C@@H](O)[C@H](OC)C3)[C@H](C)[C@@H](O)CC1=O)[C@H](C)C[C@@H]2OC`: the Potency entry was “inactive”.
The entry for `CN(C)CCC=C1c2ccccc2C(C)(C)c2ccccc21` is “inactive”.
With `CN1CC(O)c2cc(N=NC(N)=O)c(O)cc21` (configuration not stated) the entry was “inactive”; with `CCOC(=O)Cc1cccc(-c2cc(CCCCCCc3ccc(O[C@H]4O[C@H](COC(C)=O)[C@@H](OC(C)=O)[C@H](OC(C)=O)[C@@H]4OC(C)=O)c(-c4cccc(CC(=O)OCC)c4)c3)ccc2O[C@H]2O[C@H](COC(C)=O)[C@@H](OC(C)=O)[C@H](OC(C)=O)[C@@H]2OC(C)=O)c1`, “inactive”.
